SMILES strings stand for the structures. The campaign covered roughly 69,000 compounds. About 8,600 (12%) showed an effect of 50% or more. The sample holds strong results, similar compounds and a random draw of the others, so the mix is not that of the screen.

The subject of the assay is Plasmodium berghei. Kind of assay: Screen against P. berghei liver stage (PbLuc), transformed with Luciferase, at 10uM. In kind it is functional, HepG2. The settings on record: tested at 10 uM.
Turning to `N#Cc1c(C2CC2)cc(-c2ccc(F)c(F)c2)nc1N`, the INHIBITION is given as -42.8%. The result for `CN(C)C(=O)c1nnn(-c2ccc(Br)cc2)n1` reads 28.4%.

Take `COCCNC(=O)c1ccccc1-n1cc(CN)cn1`: the INHIBITION is given as 17.1%.

`COCCC(=O)N1CCC2(CCCN2Cc2ccccc2)C1` (stereo not given): the INHIBITION is on record as -22.5%. As to `O=c1c2ccccc2nc2n1C(CSc1cccc(C(F)(F)F)c1)CN2` (stereo not given), the INHIBITION came out at 37.8%. On to `O=C(NN1CCCc2ccccc21)c1c[nH]c(=O)[nH]1`, for which the INHIBITION was 32.3%. The result for `O=C(Nc1nccs1)NC1CCN(Cc2ccccn2)CC1` reads 17.4%; that for `CC(C)C(=O)Nc1ccc(Sc2nncn2C)c(Cl)c1`, 24.8%; that for `CC(C)N[C@@H]1CO[C@H](CNC(=O)c2ccccc2)[C@H]1O`, -6.23%.

As for `CCOC(=O)c1sc2ccsc2c1CNC(=O)CC`, the INHIBITION was determined as 57.2%.

Consider `O=C(CC1Cn2ncnc2NC1=O)Nc1ccccc1` (stereo not given), for which the INHIBITION was -46.2%.

For the molecule `CNC(=O)CC1COCCN1C(=O)C1(c2ccc(Cl)cc2)CCC1` (stereo not given), the INHIBITION was 52.1%. The result for `CN(Cc1cnn(C)c1)C(=O)c1ccnc(OC2CCC2)c1` reads 46.4%; that for `CC(=O)N1CCCN(C(=O)NC(C)Cn2cccn2)CC1` (stereo not given), 21.6%. The result for `CCC(C)(C)c1cc(-c2c(C)nn(CCO)c2C)c(C#N)c(N)n1` reads -24.6%; that for `COc1cc(C)sc1C(=O)N1CCCCC1c1ccccn1` (stereo not given), 47.7%; that for `COc1ccsc1C(=O)NCCNc1ccccc1`, -33%.

As for `Cc1cccc(N2CCC3(CCN(Cc4ccccn4)CC3)CC2)n1`, the INHIBITION is given as 15.3%. Turning to `CN(C)[C@@H]1CCN(CC2CC2)[C@H]1Cc1cnn(C)c1`, the INHIBITION is given as 1.94%. The result for `Cn1cc(CCC(=O)N2C[C@H]3CC[C@@H](C2)N(Cc2ccccn2)C3)cn1` reads 6.11%. The result for `CN1CC[C@H]2CN(C(=O)COCc3nc4cc(F)ccc4[nH]3)C[C@H]21` reads 47.3%.

For the molecule `CC(C)CN1CC(C(=O)NCCNc2ncccn2)CC1=O` (stereo not given), the INHIBITION was determined as 21.6%. On to `CCN(C)S(=O)(=O)N1CCCC(CO)(CC=C(C)C)C1` (stereo not given), for which the INHIBITION was -3.96%. The result for `O=C(COc1ccccc1)NS(=O)(=O)Cc1ccccc1` reads 11.8%; that for `Cc1cccc(CN2C[C@@H]3CN(C(=O)C4CCOC4)C[C@@H]3C2=O)c1` (stereo not given in full), 53%. In the case of `CC(C)(NCC(=O)NCC1CC1)c1ccc2c(c1)OCCO2`, the INHIBITION is given as -36.3%. Regarding `Cc1nc(CN2CCN(S(=O)(=O)N3CCCCC3)CC2)oc1C`, the INHIBITION is on record as 19.4%.

`O=C(Cn1ccc2ccccc21)NCc1ccc(C(=O)O)cc1`: the INHIBITION is 15.8%.

On to `CN(C)c1nc2c(c(N(C)Cc3n[nH]c4c3CCCC4)n1)CCNCC2`, for which the INHIBITION is listed as 70.2%. As for `Cc1n[nH]c2c1C(c1ccc(Br)cc1)SCC(=O)N2` (stereo not given), the INHIBITION is 61.8%.

On to `CN1CCC(Cc2cncc(-c3ccccc3C(=O)O)n2)C1` (stereo not given), for which the INHIBITION is reported as 56%. The result for `c1cc2c(cc1OC[C@@H]1CCCN3CCCC[C@H]13)OCCO2` reads 28.4%.

For `CC(O)CNCc1ccccc1C(F)(F)F` (stereo not given), the INHIBITION is recorded as 37.7%. For `Cn1cc(CN2CCn3cc(CNC(=O)C4CCC4)nc3C2)cn1`, the INHIBITION is on record as 14.4%. The result for `CCn1cc(NC(=O)C2CCN(Cc3nc(C(C)C)no3)CC2)cn1` reads 53.9%; that for `CN(Cc1ccno1)c1nc(C2CCCC2)nc2c1cnn2C`, 20%. As for `CC(C)S(=O)(=O)N1C[C@@H](O)[C@H](N(C)Cc2ccc(F)cc2)C1`, the INHIBITION is recorded as 30.75%.

For the molecule `N#Cc1c(CN2CCCCC2Cn2cncn2)cn2ccccc12` (stereo not given), the INHIBITION is reported as 19.3%. The result for `O=S(=O)(C1CC1)N1CCn2c(Cn3cccn3)cnc2C1` reads 41%.

On to `CCc1nc(CCNC(=O)Nc2cccc(C(=O)NC)c2C)cs1`, for which the INHIBITION turned out to be -12.5%. For `N#Cc1ccc(C(=O)N(Cc2ccncc2)C2CC2)cc1`, the INHIBITION came out at -19.4%.

As to `CCOC(=O)C1CCN(c2cc(C(=O)N3CCCCC3)nc(C)n2)CC1`, the INHIBITION is on record as 9.52%.

`O=C(c1ccco1)N1CC[C@H]2[C@H]1CCN2S(=O)(=O)C1CC1`: the INHIBITION is listed as 58.7%.

Consider `CCn1c(CN2CCN(CCOC)CC2)nc2c(F)cccc21`, for which the INHIBITION is 46.95%. The result for `CCC1CCCCCN1C(=O)c1ccc(N2CCC(O)CC2)cc1` (stereo not given) reads -45.2%; that for `CCn1cc(S(=O)(=O)NC2(CN3CCOCC3)CCCCC2)c(C)n1`, -10.5%. The result for `OCC1(O)CCCN(Cc2nnc(-c3ccccc3)o2)CC1` (stereo not given) reads 21.2%. The result for `COCc1cccc(CNc2cnn(C(C)(C)C)c(=O)c2Cl)c1` reads 70.6%; that for `COc1cc(C2(C(=O)N3CCN(CC(C)O)CC3)CC2)ccc1C` (stereo not given), -17.8%. For the molecule `Cc1cnc(C(=O)N2CCCC(n3nc(C)nc3C)C2)cn1` (stereo not given), the INHIBITION was 7.12%. The result for `COCC1CN(CCc2ccc(OC)c(OC)c2)Cc2c1cnn2C` (stereo not given) reads 53.9%. Take `CN(CC(=O)N1CCCCC1Cn1cccn1)Cc1ccccc1` (stereo not given): the INHIBITION is given as 23.5%. The result for `O=C(c1cnc(Nc2ccccc2)nc1)N1CCC2(CCNCC2)CC1` reads 30.4%; that for `Cc1nc(CO[C@@H]2CN(Cc3ccco3)[C@@H]3COC[C@@H]32)cs1`, 18.2%; that for `Cc1ccccc1CNCc1cc(Cl)ccc1O`, 15%.

`Cc1cc(N2CCCC3(CN(C)C(=O)O3)C2)c2cc3c(cc2n1)OCO3` (stereo not given): the INHIBITION was determined as 28.6%. `O=c1[nH]c(-c2ccccn2)nc2c1CCN(Cc1cccc(O)c1)C2`: the INHIBITION is reported as 11.1%. The result for `CN(Cc1ccco1)C[C@H]1OC[C@@H]2CCN(Cc3cccs3)C[C@@H]21` reads 25.4%. The result for `Cc1ccc(CNc2cc3c(cc2Cl)NC(=O)CO3)cc1C` reads 56%; that for `Cc1ccc(-c2nnc(CNC(=O)c3cccnc3)o2)cn1`, 30.4%; that for `Cc1cc(N2CCN(C(=O)c3cc(Cl)c[nH]3)CC2)nc(C)n1`, 5.76%. The result for `COc1cc(CN2CCCCCC2c2cccs2)cc(OC)c1O` (stereo not given) reads 50.8%. In the case of `CCOC(=O)CNC(=O)NCc1cc(C)n(-c2ccccc2OC)c1C`, the INHIBITION was 63.1%. The result for `Cc1nc(C(C)C)sc1C(=O)NS(=O)(=O)c1ccc(C#N)cc1` reads 39.5%; that for `CC(C)(C)OC(=O)N1CCC[C@H](NCc2cc[nH]c2)C1`, 49.5%; that for `CC(C)NC(=O)c1ccn(COc2c(Cl)cccc2Cl)n1`, 35%. The result for `Cc1cccc(COC[C@@H]2CC[C@H]3[C@H](CCN3C(=O)CC3CC3)O2)n1` reads 24.1%; that for `C1CN(Cc2noc(C3CC3)n2)CCN(Cc2nnc(C3CC3)o2)C1`, 74.9%; that for `Cc1csc(CN2CCC[C@]3(C[C@H](OCC4CC4)CO3)C2)n1`, 1.48%.

`O=C(NCCc1cccs1)NCC(O)c1cccc(F)c1` (stereo not given): the INHIBITION stood at -54.4%. As to `COc1ccccc1C(=O)N1CCN(C(=O)CCCc2cn[nH]c2)CC1`, the INHIBITION was 32%.

Turning to `CC1(C)CNC(=O)c2nc(CCN3CCC(O)CC3)[nH]c2C1`, the INHIBITION is 53.3%. The result for `Cc1noc(C2(C)CCCN(C(=O)c3cnn(C)c3)C2)n1` (stereo not given) reads 24.4%; that for `CC(=O)Nc1nc(C2CCN(C(=O)c3ccncc3)CC2)cs1`, -9.27%. As for `c1cc(C2CCCN2CC2CC2)n[nH]1` (stereo not given), the INHIBITION came to -14.2%. The result for `CCN1CCn2c(C)cnc2C12CCN(C(=O)COC)CC2` reads -6.05%; that for `CCCN1CCC(Cc2noc(-c3ncccc3C)n2)CC1`, 12.9%; that for `CCN(Cc1ccncc1)C(=O)C(C)n1ccnc1C(C)C` (stereo not given), 10.3%. The result for `COc1cc(C)ccc1OCC(=O)NS(=O)(=O)c1cccnc1` reads -16%; that for `O=C(N1CCCC1)N1CCn2c(Cn3cccn3)cnc2C1`, 38.1%. The result for `O=C1NCC2(CCCN(C(=O)c3csc(-c4cccs4)n3)C2)O1` (stereo not given) reads 22%.

Consider `CSCCc1c(-c2ccccc2)ncn1CC(C)(C)N1CCOCC1`, for which the INHIBITION turned out to be 69.3%. The result for `COc1ccc(CN2CCNC(=O)CC2)cc1SC(F)(F)F` reads 25.3%; that for `CNC(=O)C(C)(C)N1CCC[C@H]1C(=O)NCCN(C)C`, 49.4%; that for `O=C(c1ccc(F)c(F)c1)N1C[C@H]2CNC[C@H]2C1`, 5.04%. Consider `Cc1cc(C)nc(NCc2cc3n(n2)CCCN(C(=O)C2CCC2)C3)n1`, for which the INHIBITION is 13.3%. In the case of `CN(C)Cc1ccnc(C2CN(CCCc3ccccc3)CCO2)n1` (stereo not given), the INHIBITION is reported as 42.6%. For `CCCNC(=O)C1CCN(CC(O)c2ccccc2)CC1` (stereo not given), the INHIBITION is recorded as 30%.

With `CCOCCN1CCN(Cc2nnc(C3CC3)o2)CC1C` (stereo not given), the INHIBITION is on record as 74.2%. The result for `COc1cc2c(cc1OC)CN(C(=O)NCC1CCCO1)CC2` (stereo not given) reads 18.9%; that for `O=C(C1CN(Cc2ccsc2)Cc2ccnn2C1)N1CCCC1` (stereo not given), 15.7%. The result for `O=c1c2ccccc2nnn1CN(CC1CCOC1)C1CC1` (stereo not given) reads -5.92%; that for `Cc1ccc(CN2CCc3ncc(CNS(C)(=O)=O)n3CC2)o1`, 35.1%; that for `CN(Cc1cccc(F)c1)C(=O)CN1CCCCC1Cn1cncn1` (stereo not given), 13.5%. The result for `CCc1noc(C2CCCCN2C(=O)c2sccc2C)n1` (stereo not given) reads 40.8%; that for `CC(=O)NCc1nnn2c1CN(c1ncccn1)CCC2`, 54.8%; that for `CN(C)CCN(Cc1ccc(F)cc1)C(=O)c1ccn(C)c(=O)c1`, 39.1%.

For `Cc1nocc1C(=O)N1CCCC2(CCN(c3cnn(C)c3)C2=O)C1` (stereo not given), the INHIBITION was 38.5%. The result for `CCS(=O)(=O)CCSc1ccc(Cl)cc1` reads 18.6%; that for `NS(=O)(=O)c1ccc(C(=O)N2CCCC2c2ccccc2)o1` (stereo not given), 12.7%; that for `COC(=O)CSc1nnc(CCNC(=O)OC(C)(C)C)o1`, 52.5%. The result for `Cc1ccc(Nc2nccc(C3CCN(CC(N)=O)C3)n2)nc1` (stereo not given) reads 88.1%; that for `CCOc1cc(NC(=O)C2CC(=O)N(c3cccc(OC)c3)C2)ncn1` (stereo not given), 45.7%. The result for `Cc1cc(F)c(S(=O)(=O)Nc2ccn(CCCC#N)n2)cc1F` reads 30.5%. `OCc1c(Cl)ncn1-c1ccccc1`: the INHIBITION is given as 46.4%.

Values taken from ChEMBL document CHEMBL4513216, “Probing the Open Global Health Chemical Diversity Library for Multistage-Active Starting Points for Next-Generation Antimalarials” (ACS Infect Dis, 2020).
